We go through 101 molecules from PubChem BioAssay AID651815 (National Center for Advancing Translational Sciences (NCATS), 2012).

The campaign covered roughly 2,100 compounds. About 1,100 (52%) were called active. About 29% were inconclusive and are not listed. Calls come from the whole dose curve; as a rule, active = well fitted inhibition curve with a large enough effect; inconclusive = small, poorly fitted or top-dose-only effect; inactive = no such curve, though single readings can be large or run the other way. So high a share suggests a set chosen from earlier hits. The list shows a part of the results.
Potency is the fitted concentration of half-maximal effect.

Chain of DNA dC->dU-editing enzyme APOBEC-3F (Homo sapiens) (Q8IUX4 whole entry, looked up): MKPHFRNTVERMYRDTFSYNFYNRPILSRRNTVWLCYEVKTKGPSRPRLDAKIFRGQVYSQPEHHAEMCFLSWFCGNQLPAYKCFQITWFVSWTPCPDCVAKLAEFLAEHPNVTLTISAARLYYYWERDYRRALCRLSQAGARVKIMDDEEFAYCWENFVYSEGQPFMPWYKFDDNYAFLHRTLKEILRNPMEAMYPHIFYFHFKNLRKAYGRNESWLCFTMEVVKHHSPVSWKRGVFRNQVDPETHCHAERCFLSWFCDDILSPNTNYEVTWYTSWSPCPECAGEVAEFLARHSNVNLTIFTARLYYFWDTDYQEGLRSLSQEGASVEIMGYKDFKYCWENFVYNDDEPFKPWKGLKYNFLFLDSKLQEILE

For the assay, the target named is DNA dC->dU-editing enzyme APOBEC-3F (Homo sapiens) (UniProt Q8IUX4). Description: qHTS for inhibitors of Vif-A3F interactions: Cherry picks counterscreen. Note: nearly all actives have a fitted effect of over 65% in size. The following applies: HeLa A3F-eYFP/Vif cells, eYFP fluorescence, 24 h; series mostly up to 46.1 µM. The method in brief:
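HeLa cells stably expressing A3F-eYFP and Vif, cultured overnight, then treated 24 h at 37 degrees C with compounds at several concentrations; yellow fluorescence (488 nm Ex/500-530 nm Em) imaged on Acumen; MG132 positive control.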
On the technique in general: Quantitative high-throughput screening tests each substance at several concentrations.
Turning to `O=C1N/C(=C\c2ccccc2)c2ccccc21`, the Potency was 1.58 µM (active).
As to `COc1ccc(COc2cc(-c3cccc(OC)c3)nc3ccc(NC(=O)c4ccc(OC)cc4)cc23)cc1`, the Potency is 6.27 µM (active).
For `CCN1C(=O)/C(=C/c2ccc(N3CCCC3)cc2)NC1=S` the value was 20.6 µM (active); for `N#C/C(=C\c1ccc(N2CCOCC2)o1)C(=O)NC1CCCCC1`, 14 µM (active); for `S=C(NCc1ccco1)Nc1ccc(Cl)cn1`, “inactive”.
The same measure for `COc1ccc2oc(=O)c(-c3nc4ccccc4o3)cc2c1`: 14.6 µM (active); for `CN1C(=S)N(c2cccnc2)C(=O)/C1=C\c1ccc(N(C)C)cc1`: 9.94 µM (active).
Consider `CN(/N=C/c1ccc(-c2ccc([N+](=O)[O-])cc2)o1)c1ccccc1`, for which the Potency was 1.46 µM (active).
The same measure for `COc1cc(/C=C(\C#N)c2nc3ccccc3[nH]2)ccc1O`: “inactive”; for `COc1ccc(/C=N\NC(=O)c2ccccc2F)cc1COc1ccc(F)cc1F`: 2.23 µM (active).
As to `Cc1ccc(C2NC(=O)c3ccccc3N2)s1` (stereo unspecified), the Potency is 17.7 µM (active).
The same measure for `COC(=O)c1c(-c2cccnc2)csc1NC(=O)c1ccc2c(c1)OCO2`: “inactive”; for `CN(C)c1ccc(/C=C/c2ccnc3ccccc23)cc1`: 18.4 µM (active); for `COc1ccccc1NC(=O)Cc1ccc(-c2ccccc2)cc1`: “inactive”.
Consider `O=[N+]([O-])c1ccc(C2=NN(c3ccccc3)C(c3ccco3)C2)cc1` (stereo unspecified), for which the Potency was 1.58 µM (active).
With `COc1ccc(-c2cc3ccccc3oc2=O)cc1NC(=S)NC(=O)c1ccc2c(c1)OCCO2`, the Potency was 6.51 µM (active).
The same measure for `CC(C)Cn1c(N)c(C(=O)COC(=O)c2ccc([N+](=O)[O-])o2)c(=O)n(C)c1=O`: “inactive”; for `COc1ccc(-c2cc(NC(C)=O)c3ncc(-c4cc(OC)c(OC)c(OC)c4)n3c2)cn1`: 7.04 µM (active); for `Cc1ccc(S(=O)(=O)Nc2nc3ccccc3nc2Nc2cccc(S(=O)(=O)N3CCCC3)c2)cc1`: 3.26 µM (active).
The same measure for `CC(=O)c1c(C)oc2c1cc(NS(=O)(=O)c1ccc(Br)cc1)c1ccccc12`: 2.91 µM (active); for `Cc1nnc(SCC(=O)NCc2ccccc2F)c2nn(-c3ccc(Cl)cc3)c(C)c12`: 14.6 µM (active).
For `CCN1/C(=C/c2cccc[n+]2C)Sc2ccc(OC)cc21` the value was 20.6 µM (active).
Turning to `Oc1sc(C=Nc2ccc(F)cc2)c2ccccc12`, the Potency is 20.6 µM (active).
The same measure for `Cc1[nH]c2ccccc2c1/C=N/Nc1ccc([N+](=O)[O-])cc1`: 9.2 µM (active); for `O=C(NC1CCCCC1)c1cccc2c1C(=O)c1ccc(N3CCC(Cc4ccccc4)CC3)cc1S2(=O)=O`: 15.8 µM (active); for `COc1cccc(-c2cnc3c(NC=O)cc(-c4cc(OC)c(OC)c(OC)c4)cn23)c1`: 15.8 µM (active).
The same measure for `CCOC1=C/C(=C/c2c(N)n3nc(-c4ccccc4)sc3nc2=O)C=CC1=O`: “inactive”; for `O=C(O)c1ccccc1N/N=C/c1c(Sc2nnnn2-c2ccccc2)nc2ccccn2c1=O`: “inactive”; for `CCOc1ccc(-c2cc(C(=O)NCCc3ccc(OC)c(OC)c3)c3c(-c4ccc(F)cc4)[nH]nc3n2)cc1`: 16.4 µM (active).
For `COc1ccc(/C=C/C=C2\NC(=S)NC2=O)cc1` the value was “inactive”; for `C/C(=N\Nc1nccnc1Cl)c1ccc(Cl)c(Cl)c1`, “inactive”.
Turning to `S=C(NC1CCCCC1)N(CCc1ccccc1)CCc1ccccc1`, the Potency entry is “inactive”.
For `Cc1ccc(NC(=O)Cc2ccc(-n3cccc3)cc2)c(C)c1` the value was “inactive”; for `Cc1coc(NC(=O)CSc2nc(-c3ccncc3)cc(C(F)(F)F)c2C#N)n1`, 7.31 µM (active); for `COc1ccc(NC(=O)C2Cc3c(-c4cccc(C(C)=O)c4)ccnc3O2)cn1` (stereo unspecified), 3.14 µM (active).
The same measure for `O=C(Nc1cc(=O)[nH]c(=O)[nH]1)c1cc(Cl)ccc1Cl`: 8.86 µM (active); for `CCOc1ccc(S(=O)(=O)NCc2ccccn2)cc1NC(=O)c1ccccc1`: 3.14 µM (active).
The same measure for `CCCCN(CCCC)c1ccc(/C=C/c2ccnc3ccccc23)cc1`: 23.1 µM (active); for `CCN(CC)CCCNc1ccc2ncn3c4ccc(O)cc4c(=O)c1c23`: 20.6 µM (active).
As to `CC1(C(=O)NCc2ccccc2)Cc2c(-c3cccc(C(N)=O)c3)ccnc2O1` (stereo unspecified), the Potency was 7.04 µM (active).
Consider `Cn1cccc1/C=C1\CC(C(C)(C)C)C/C(=C\c2cccn2C)C1=O` (stereo unspecified), for which the Potency is 1.3 µM (active).
The same measure for `O=C(NC(=S)Nc1ccc(N2CCCCC2)c(Cl)c1)c1ccc2c(c1)OCCO2`: “inactive”.
The same measure for `COCCN1C(=O)/C(=C/c2ccc(N3CCCC3)cc2)SC1=S`: 5.17 µM (active); for `N#Cc1c(-c2ccc(F)cc2)c(-c2ccc(F)cc2)nn(CCO)c1=O`: 4.44 µM (active).
For `CCOc1ccc(-n2nnnc2SCC(=O)c2ccccc2)cc1` the value was 15.8 µM (active); for `CN1C(=O)/C(=C\c2ccc(N(C)C)cc2)OC1=S`, 1.98 µM (active); for `CCOC1=C2CN(S(=O)(=O)c3ccc(C)cc3)[C@H](c3cccc4ccccc34)C[C@H]2C(C#N)(C#N)C(C#N)(C#N)C1`, “inactive”.
Take `Cc1ccc(S(=O)(=O)Nc2cc(Cl)c(O)c3ncccc23)cc1`: the Potency result was “inactive”.
The same measure for `Cc1ccc(N2C(=O)[C@@H]3[C@H](C2=O)[C@H]2C=C(C(=O)c4ccccc4)C=CN2[C@@H]3C(=O)c2ccc(Cl)cc2)cc1`: “inactive”; for `Cc1ccc(S(=O)(=O)CCSc2nc(C)cc(C(F)(F)F)c2C#N)cc1`: 12.5 µM (active); for `CC(C)COc1ccc(C(=O)N/C(=C/c2cccc([N+](=O)[O-])c2)C(=O)O)cc1`: “inactive”.
For `CCCN1C(=O)/C(=C\C=C2\N(CC)c3ccccc3C2(C)C)SC1=S` the value was 2.59 µM (active); for `O=C(C[n+]1cccc2cc(Cl)ccc21)c1ccc2ccccc2c1`, 20.6 µM (active); for `CC12CC3CC(C)(C1)CC(C(=O)NC(=S)N1CCOCC1)(C3)C2`, “inactive”.
The same measure for `CCc1cc(/C=C/c2ccnc3ccccc23)ccc1N(C)C`: 20.6 µM (active); for `CC(NC(=O)c1ccc(Nc2nc3ccccc3n3nnnc23)cc1)c1ccccc1` (stereo unspecified): 18.4 µM (active); for `CC(=O)N/N=C/c1cc(C(C)(C)C)cc(/C=N/NC(C)=O)c1O`: 23.1 µM (active).
Regarding `FC(F)(F)c1ccccc1NC(=S)NN=C1CCCCCC1`, the Potency entry was “inactive”.
The same measure for `COc1ccc(NC(=S)Nc2ncccc2C)c(OC)c1`: “inactive”; for `Cc1ccc(/C=C2/CNC/C(=C/c3ccc(C)cc3)C2=O)cc1`: 9.94 µM (active).
For `CC1Sc2ccc(C(=O)NCc3ccccn3)cc2NC1=O` (stereo unspecified) the value was “inactive”; for `Cc1ccc(N=Cc2c(O)n(-c3nccs3)c(=O)c3ccccc23)c(C)c1`, “inactive”; for `N=C1/C(=C\c2coc3ccccc3c2=O)C(=O)N=C2SC(c3ccncc3)=NN12`, 20.6 µM (active).
For `Cc1ccc(CN(C(=O)c2ccccc2F)c2ccccn2)o1` the value was “inactive”; for `COc1ccccc1CNc1nc2ccc(C)cc2n2nnnc12`, 23.1 µM (active).
As to `CC(C)(C)c1ccc(-c2csc(NC(=O)CN3C(=O)NC4(CCCCC4)C3=O)n2)cc1`, the Potency result was “inactive”.
`CCN(CC)c1ccc(/C=N/NC(=O)c2ccco2)cc1`: the Potency was 6.27 µM (active).
For the molecule `CCOC(=O)c1cc(-c2ccccc2C)n(CC2CC(c3ccc(OC)cc3)=NO2)n1` (stereo unspecified), the Potency entry is “inactive”.
For `O=Cc1sc(Nc2ccccc2)nc1Cl` the value was 16.4 µM (active); for `O=C1C=C(Nc2ccc(Cl)cc2Cl)CC(c2ccco2)C1` (stereo unspecified), 4.98 µM (active); for `Cc1cccc(-c2noc(-c3ccc(NCc4ccco4)c([N+](=O)[O-])c3)n2)c1`, 14.6 µM (active).
For `O=c1c(Cl)c2oc3ccccc3nc-2c2ccccc12` the value was 16.4 µM (active); for `C(=C/c1nccc2c1[nH]c1ccccc12)/c1ccc2c(c1)OCO2`, “inactive”.
Take `O=C(Nc1nc(-c2ccccn2)cs1)C1CCCC1`: the Potency entry is “inactive”.
For `Cc1sc2ncnc(SCC(=O)NC(C)(C)C)c2c1C` the value was “inactive”.
For `CCc1cccc2c(C(O)c3c[nH]c4ccccc34)c[nH]c12` (stereo unspecified) the value was 20.6 µM (active); for `N#Cc1c(-c2ccccc2)c(-c2ccccc2)nn(CC(=O)NNC(=O)Nc2ccccc2)c1=O`, 4.44 µM (active); for `COc1ccccc1-c1cc(NC=O)c2ncc(-c3cccc(C(=O)N(C)C)c3)n2c1`, 14 µM (active).
For `Cc1ccc2c(c1)Sc1c(ccc3ccccc13)N2` the value was 16.4 µM (active); for `COc1ccc(C(=O)Nc2sc3c(c2C#N)CCN(C(C)=O)C3)cc1`, 9.94 µM (active); for `O=C(Nc1ncc(Cc2ccc(SC(F)F)cc2)s1)c1ccccc1`, 2.23 µM (active).
On to `C=C(C)CNC(=S)N/N=C1\CCCCc2ccccc21`, for which the Potency entry was “inactive”.
As to `COCCCNC(=S)N/N=C/c1ccc(OC)cc1`, the Potency entry is “inactive”.
For `C[C@]12CCC[C@H](O1)c1c(cc3c(c1O)C(=O)c1c(O)cc(O)cc1C3=O)O2` the value was 20.6 µM (active).
Turning to `Cc1cc(N/N=C/c2ccc([N+](=O)[O-])o2)nc2ccccc12`, the Potency is 20.6 µM (active).
For `NNC(=S)Nc1c(F)cc(F)cc1Br` the value was “inactive”.
For `CCN(CC)c1ccc2cc(-c3nc4ccccc4n3C)c(=O)oc2c1` the value was 7.31 µM (active); for `O=[N+]([O-])c1ccc(-c2ccc(/C=N/Nc3nc(NCc4ccccc4)nc(N4CCOCC4)n3)o2)cc1`, 18.4 µM (active); for `COc1cccc2nccc(/C=C/c3ccc(N(C)C)cc3)c12`, 20.6 µM (active).
As for `Oc1ccc(C2=NNC(=NCc3ccc4c(c3)OCO4)SC2)c(O)c1`, the Potency was 4.98 µM (active).
For `Cc1ccc(/C=C/c2ccc(N(C)C)cc2)[n+](C)c1` the value was 15.8 µM (active).
For `C=CCNC(=S)N/N=C/c1ccc(C)cc1C` the value was “inactive”; for `COc1ccc2nccc(/C=C/c3ccc(N(C)C)cc3)c2c1`, 23.1 µM (active); for `O=C(c1[nH]c(C(F)(F)F)nc1-c1ccccc1)N1CCN(c2cccc(C(F)(F)F)n2)CC1`, 2.8 µM (active).
`Cc1ccc(NC(=O)C2CCN(S(=O)(=O)c3ccc(Cl)c(C(F)(F)F)c3)CC2)nc1`: the Potency entry is “inactive”.
For the molecule `COCc1cc(C)nc(SCC(=O)Nc2ccc3[nH]c(=O)[nH]c3c2)c1C#N`, the Potency entry is “inactive”.
For `CCc1ccc(C(=O)/C=C/c2ccc([N+](=O)[O-])o2)cc1` the value was 15.8 µM (active); for `Cc1cccc2[nH]cc(/C=C3/C=Nc4ccccc43)c12`, 20.6 µM (active); for `CCOc1ccccc1C(=O)Nc1c(C(=O)Nc2ccc(F)cc2)oc2ccccc12`, 0.92 µM (active).
Consider `Cc1cccc(CN2C(=O)N/C(=C/c3ccc(C)s3)C2=O)c1`, for which the Potency was 12.5 µM (active).
For the molecule `COC(=O)C1C2CC3c4[nH]c5cc(OC)ccc5c4CCN3CC2CC(OC2CCCCO2)C1OC` (stereo unspecified), the Potency result is “inactive”.
